In publication PMC11062922 (Nature Chemical Biology, 2023):
Where two headings read alike, the source gives them in different places.

Key:
Parameters in all cases: species or system human, MV4-11 + K-562 + COLO205 + SK-N-BE2 + OVCAR-8
ACVR1B = details: read-out: apparent Kd, n = 1
CIT = details: read-out: apparent Kd; compound concentrations: 100 nM and 1000 nM (sheet 'Samples'), CATDS: 0.11106465565946499; n = 1
CSNK1D = details: read-out: apparent Kd; compound concentrations: 100 nM and 1000 nM (sheet 'Samples'), CATDS: 0.131295791130774; n = 1
GRK6 = details: read-out: apparent Kd; compound concentrations: 100 nM and 1000 nM (sheet 'Samples'), CATDS: 0.11057023586935499; n = 1
MAPK14 = details: read-out: apparent Kd; compound concentrations: 100 nM and 1000 nM (sheet 'Samples'), CATDS: 0.16800162105717001; n = 1
MAPKAPK2 = details: read-out: apparent Kd; compound concentrations: 100 nM and 1000 nM (sheet 'Samples'), CATDS: 0.164691534232419; n = 1
PKN3 = details: read-out: apparent Kd; compound concentrations: 100 nM and 1000 nM (sheet 'Samples'), CATDS: 0.17855560727929401; n = 1
ADRBK1 = details: read-out: apparent Kd, n = 1
AKT1 = details: read-out: apparent Kd, n = 1
AKT2 = details: read-out: apparent Kd, n = 1
CDK17 = details: read-out: apparent Kd; compound concentrations: 100 nM and 1000 nM (sheet 'Samples'), CATDS: 4.6046417847887898E-2; n = 1
CDK6 = details: read-out: apparent Kd, n = 1
CSNK1A1 = details: read-out: apparent Kd, n = 1
LIMK1 = details: read-out: apparent Kd; compound concentrations: 100 nM and 1000 nM (sheet 'Samples'), CATDS: 4.6691533927662399E-2; n = 1
MAP2K1 = details: read-out: apparent Kd, n = 1
MAP2K2 = details: read-out: apparent Kd, n = 1
NCL = details: read-out: apparent Kd; compound concentrations: 100 nM and 1000 nM (sheet 'Samples'), CATDS: 4.2837987158590003E-2; n = 1
NQO1 = details: read-out: apparent Kd, n = 1
PHKG2 = details: read-out: apparent Kd; compound concentrations: 100 nM and 1000 nM (sheet 'Samples'), CATDS: 4.0833835587176903E-2; n = 1
PIM2 = details: read-out: apparent Kd; compound concentrations: 100 nM and 1000 nM (sheet 'Samples'), CATDS: 5.4197855398822901E-2; n = 1
PIP4K2C = details: read-out: apparent Kd; compound concentrations: 100 nM and 1000 nM (sheet 'Samples'), CATDS: 6.0471713091723403E-2; n = 1
PRKAG1 = details: read-out: apparent Kd; compound concentrations: 100 nM and 1000 nM (sheet 'Samples'), CATDS: 6.5107573303195193E-2; n = 1
PYGL = details: read-out: apparent Kd, n = 1
VDAC3 = details: read-out: apparent Kd; compound concentrations: 100 nM and 1000 nM (sheet 'Samples'), CATDS: 4.4574473592348701E-2; n = 1
YES1 = details: read-out: apparent Kd; compound concentrations: 100 nM and 1000 nM (sheet 'Samples'), CATDS: 6.4280508089749694E-2; n = 1
ZAK = details: read-out: apparent Kd; compound concentrations: 100 nM and 1000 nM (sheet 'Samples'), CATDS: 3.9848277554837802E-2; n = 1
CDC42BPG = details: read-out: apparent Kd; compound concentrations:100 nM and 1000 nM (sheet 'Samples'); n = 1
RIOK2 = details: read-out: apparent Kd; compound concentrations:100 nM and 1000 nM (sheet 'Samples'); n = 1
TGFBR1 = details: read-out: apparent Kd; compound concentrations:100 nM and 1000 nM (sheet 'Samples'); n = 1
TP53RK = details: read-out: apparent Kd; compound concentrations:100 nM and 1000 nM (sheet 'Samples'); n = 1
[1] = compound concentrations:100 nM and 1000 nM (sheet 'Samples')

Compound: CSc1cccc2c(-c3ccncn3)c(-c3ccc(F)cc3)nn12 [GW514786X]
- potency estimated from few doses (ACVR1B; compound concentrations: 100 nM and 1000 nM (sheet 'Samples'), CATDS: 0.17509937322487801): 801 nM
- potency estimated from few doses (CIT): 2190 nM
- potency estimated from few doses (CSNK1D): 1420 nM
- potency estimated from few doses (GRK6): 2220 nM
- potency estimated from few doses (MAPK14): 863 nM
- potency estimated from few doses (MAPKAPK2): 895 nM
- potency estimated from few doses (PKN3): 774 nM

Compound: Cc1nnc(-c2ccc(C)c(-c3ccc(C(=O)Nc4cccc(C#N)c4)cc3)c2)o1 [GW607117X]
- potency estimated from few doses (ACVR1B; compound concentrations: 100 nM and 1000 nM (sheet 'Samples'), CATDS: 5.7242163764382799E-2): 1170 nM
- potency estimated from few doses (ADRBK1; compound concentrations: 100 nM and 1000 nM (sheet 'Samples'), CATDS: 5.42741985746545E-2): 1290 nM
- potency estimated from few doses (AKT1; compound concentrations: 100 nM and 1000 nM (sheet 'Samples'), CATDS: 5.4273018110040303E-2): 1290 nM
- potency estimated from few doses (AKT2; compound concentrations: 100 nM and 1000 nM (sheet 'Samples'), CATDS: 6.3448544870815707E-2): 976 nM
- potency estimated from few doses (CDK17): 1810 nM
- potency estimated from few doses (CDK6; compound concentrations: 100 nM and 1000 nM (sheet 'Samples'), CATDS: 4.5600576408269602E-2): 1850 nM
- potency estimated from few doses (CSNK1A1; compound concentrations: 100 nM and 1000 nM (sheet 'Samples'), CATDS: 4.1256570238539701E-2): 2360 nM
- potency estimated from few doses (LIMK1): 1750 nM
- potency estimated from few doses (MAP2K1; compound concentrations: 100 nM and 1000 nM (sheet 'Samples'), CATDS: 5.0029485958775197E-2): 1510 nM
- potency estimated from few doses (MAP2K2; compound concentrations: 100 nM and 1000 nM (sheet 'Samples'), CATDS: 5.0543278096989601E-2): 1480 nM
- potency estimated from few doses (NCL): 2140 nM
- potency estimated from few doses (NQO1; compound concentrations: 100 nM and 1000 nM (sheet 'Samples'), CATDS: 5.1571181916601101E-2): 1420 nM
- potency estimated from few doses (PHKG2): 2420 nM
- potency estimated from few doses (PIM2): 1290 nM
- potency estimated from few doses (PIP4K2C): 1060 nM
- potency estimated from few doses (PRKAG1): 935 nM
- potency estimated from few doses (PYGL; compound concentrations: 100 nM and 1000 nM (sheet 'Samples'), CATDS: 4.9538207783530498E-2): 1550 nM
- potency estimated from few doses (VDAC3): 1950 nM
- potency estimated from few doses (YES1): 955 nM
- potency estimated from few doses (ZAK): 2580 nM

Compound: COc1ccccc1-c1cc(/C=C2\C(=O)Nc3ncc(Br)cc32)cc(Br)c1O [GW442130X]
- potency estimated from few doses (ACVR1B; [1]): 646 nM
- potency estimated from few doses (ADRBK1; [1]): 1960 nM
- potency estimated from few doses (AKT1; [1]): 1540 nM
- potency estimated from few doses (AKT2; [1]): 1120 nM
- potency estimated from few doses (CDC42BPG): 453 nM
- potency estimated from few doses (CDK6; [1]): 1940 nM
- potency estimated from few doses (CSNK1A1; [1]): 1780 nM
- potency estimated from few doses (MAP2K1; [1]): 1650 nM
- potency estimated from few doses (MAP2K2; [1]): 1580 nM
- potency estimated from few doses (NQO1; [1]): 1260 nM
- potency estimated from few doses (PYGL; [1]): 1840 nM
- potency estimated from few doses (RIOK2): 1450 nM
- potency estimated from few doses (TGFBR1): 592 nM
- potency estimated from few doses (TP53RK): 1740 nM
